According to PubChem BioAssay AID1159580 (chemical genetic matrix, 2015):
Where “and” joins values, the source holds several entries; their conditions need not be identical. Equal values may be shown once. The campaign covered roughly 5,500 compounds. About 2,000 (36%) were called active. About 18% were inconclusive and are not listed. Cut-off read from the data, not from the text of the source: active = normalized growth mostly below about 0.91 (no sharp cut-off); inconclusive = no clear call, values can overlap the other calls; inactive = mostly above about 0.92. Some of the results follow.

Test: chemical genetic growth profiling, strain panel (AID 1159580);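 note: tested at 20 µM; growth read once vehicle control cultures reached saturation at 30 °C; 1 = growth at the plate median or of vehicle wells; lower values mean less growth of the strain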
Details: S. cerevisiae deletion strains, growth OD

Measured: normalized growth

CC(=O)Oc1cc(OC(C)=O)c2c(c1)O[C@H](c1ccc(OC(C)=O)c(OC(C)=O)c1)[C@@H](OC(C)=O)C2
inactive: locus YAL013W, strain DEP1, active compounds read low 1 | locus YAL021C, strain ccr4, active compounds read low 1 | locus YAL026C, strain drs2, active compounds read low 0.995 | locus YAL030W, strain snc1, active compounds read low 1 | locus YBL061C, strain skt5, active compounds read low 1 | locus YBR009C, strain hhf1, active compounds read low 1.02 | locus YBR021W, strain FUR4, active compounds read low 0.975 | locus YBR023C, strain chs3, active compounds read low 1 | locus YBR171W, strain sec66, active compounds read low 1 | locus YBR229C, strain ROT2, active compounds read low 0.992 | locus YBR231C, strain swc5, active compounds read low 0.99 | locus YBR279W, strain paf1, active compounds read low 1 | locus YCL011C, strain gbp2, active compounds read low 1 | locus YCL016C, strain dcc1, active compounds read low 1 | locus YCL029C, strain bik1, active compounds read low 0.965 | locus YCL061C, strain MRC1, active compounds read low 0.994 | locus YCL069W, strain vba3, active compounds read low 1 | locus YCR088W, strain abp1, active compounds read low 1 | locus YDL005C, strain med2, active compounds read low 1 | locus YDL035C, strain GPR1, active compounds read low 0.995 | locus YDL040C, strain nat1, active compounds read low 1 | locus YDL074C, strain BRE1, active compounds read low 0.99 | locus YDL101C, strain DUN1, active compounds read low 0.994 | locus YDL134C, strain PPH21, active compounds read low 1.04 | locus YDL185W, strain tfp1, active compounds read low 0.972 | locus YDL192W, strain arf1, active compounds read low 0.98 | locus YDR001C, strain nth1, active compounds read low 1 | locus YDR069C, strain doa4, active compounds read low 0.994 | locus YDR101C, strain arx1, active compounds read low 0.961 | locus YDR137W, strain rgp1, active compounds read low 1.02 | locus YDR159W, strain sac3, active compounds read low 0.999 | locus YDR162C, strain NBP2, active compounds read low 0.997 | locus YDR195W, strain ref2 0.966 | locus YDR297W, strain sur2, active compounds read low 1.01 | locus YDR318W, strain mcm21, active compounds read low 1.01 | locus YDR334W, strain swr1, active compounds read low 1 | locus YDR335W, strain msn5, active compounds read low 0.997 | locus YDR388W, active compounds read low 0.978 | locus YDR392W, strain spt3, active compounds read low 0.927 | locus YDR502C, strain sam2, active compounds read low 0.984 | locus YEL003W, strain gim4, active compounds read low 1 | locus YEL037C, strain rad23, active compounds read low 1 | locus YEL061C, strain CIN8 (second series), active compounds read low 0.998 | locus YEL061C, strain CIN8, active compounds read low 1 | locus YER015W, strain faa2, active compounds read low 0.995 | locus YER016W, strain bim1, active compounds read low 0.999 | locus YER110C, active compounds read low 0.97 | locus YER111C, strain swi4, active compounds read low 1 | locus YER155C, strain BEM2 (second series), active compounds read low 1 | locus YER155C, strain BEM2, active compounds read low 1 | locus YER167W, strain BCK2, active compounds read low 1 | locus YFR010W, strain ubp6, active compounds read low 1 | locus YGL078C, strain dbp3, active compounds read low 0.979 | locus YGL086W, strain mad1, active compounds read low 0.955 | locus YGL167C, strain pmr1, active compounds read low 1 | locus YGL173C, strain kem1, active compounds read low 1.01 | locus YGL227W, strain vid30, active compounds read low 0.993 | locus YGL240W, strain doc1, active compounds read low 1 | locus YGL248W, strain PDE1, active compounds read low 0.993 | locus YGL253W, strain hxk2, active compounds read low 0.997 | locus YGR078C, strain PAC10, active compounds read low 0.991 | locus YGR135W, strain pre9, active compounds read low 0.992 | locus YGR229C, strain SMI1, active compounds read low 0.992 | locus YGR252W, strain gcn5, active compounds read low 1.1 | locus YHR013C, strain ard1, active compounds read low 0.967 | locus YHR027C, strain rpn1, active compounds read low 1 | locus YHR030C, strain SLT2, active compounds read low 0.998 and 0.994 | locus YHR079C, strain IRE1 (second series), active compounds read low 0.98 | locus YHR079C, strain IRE1, active compounds read low 0.98 | locus YHR094C, strain hxt1, active compounds read low 0.985 | locus YHR129C, strain ARP1, active compounds read low 1 | locus YHR142W, strain chs7, active compounds read low 1.02 | locus YHR200W, strain rpn10, active compounds read low 0.982 | locus YIL066C, strain RNR3, active compounds read low 0.978 | locus YIL073C, strain SPO22, active compounds read low 1.01 | locus YIL125W, strain kgd1, active compounds read low 0.975 | locus YIR030C, strain dcg1, active compounds read low 0.982 | locus YJL092W, strain hpr5, active compounds read low 0.997 | locus YJL095W, strain BCK1 (second series), active compounds read low 1 | locus YJL095W, strain BCK1, active compounds read low 1.02 and 0.979 | locus YJL115W, strain asf1, active compounds read low 0.99 | locus YJL129C, strain trk1, active compounds read low 0.995 | locus YJL134W, strain LCB3, active compounds read low 0.997 | locus YJL154C, strain vps35, active compounds read low 0.997 | locus YJL164C, strain tpk1, active compounds read low 1 | locus YJL166W, strain qcr8, active compounds read low 1.01 | locus YJL168C, strain set2, active compounds read low 0.981 | locus YJL187C, strain SWE1 (second series), active compounds read low 0.985 | locus YJL187C, strain SWE1, active compounds read low 1 | locus YJR043C, strain POL32, active compounds read low 1.01
